Most compounds without a hit are left out; they make up all but 32% or so of the library.
CYP2C9 activ: human CYP2C9 activators, primary screen, biochemical, luminescence | recombinant CYP2C9, luciferin-H conversion; hits give high values; factor 1 = untreated enzyme, 0 = blocked | Cytochrome P450 2C9 (Homo sapiens), P11712 | AID 1024, 2008 | activation factor at 5 µM | actives 1.4% (n = 96,000);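 active means activation factor of 2 or more for CYP2C9 at a 5 µM dose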;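 further: 0 = sulfaphenazole-blocked wells and 1 = vehicle-only wells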
CYP2C9 inh: blockers of cytochrome P450 2C9 activity – biochemical, luminescence, ADME assay, primary screen; P11712; CYP2C9 Supersomes, luciferin-H conversion; inhibition, % at 5 µM; actives 20% (n = 96,000);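 active means blocking of liver enzyme CYP2C9 beyond about 50% at 5 µM, limit read from the data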
PostGolgi ctrl: growth inhibition of yeast control strain, primary screen, counter-screen for post-Golgi transport modulator project; AID 738, 2007; inhibition, % at 10 µM; actives 5% (n = 98,000); efflux-deficient yeast background strain, growth absorbance A615, 16 h
PostGolgi yeast: phenotypic screen on post-Golgi transport, primary screen; post-Golgi transport phenotypic cell assay; inhibition, % at 10 µM; actives 0.9% (n = 98,000); AID 739, 2007;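 further: yeast cells grown in 1536-well plates; yeast grown about 18 h at 30C before absorbance read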
CYP2C19 activ: human CYP2C19 activators, primary screen, biochemical, luminescence | AID 1025, 2008 | recombinant CYP2C19, luciferin-H EGE luminescence; hits give high values; 0 = fully inhibited enzyme, 1 = untreated enzyme | activation factor at 5 µM | Cytochrome P450 2C19 (Homo sapiens), P33261 | 96,000 tested, under 10 active;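 active means activation factor of at least 2 at 5 µM in the primary screen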;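 further: 0 = wells with 2.5 mM tranylcypromine and 1 = vehicle-only wells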
Target sequence (P33261 whole entry, looked up): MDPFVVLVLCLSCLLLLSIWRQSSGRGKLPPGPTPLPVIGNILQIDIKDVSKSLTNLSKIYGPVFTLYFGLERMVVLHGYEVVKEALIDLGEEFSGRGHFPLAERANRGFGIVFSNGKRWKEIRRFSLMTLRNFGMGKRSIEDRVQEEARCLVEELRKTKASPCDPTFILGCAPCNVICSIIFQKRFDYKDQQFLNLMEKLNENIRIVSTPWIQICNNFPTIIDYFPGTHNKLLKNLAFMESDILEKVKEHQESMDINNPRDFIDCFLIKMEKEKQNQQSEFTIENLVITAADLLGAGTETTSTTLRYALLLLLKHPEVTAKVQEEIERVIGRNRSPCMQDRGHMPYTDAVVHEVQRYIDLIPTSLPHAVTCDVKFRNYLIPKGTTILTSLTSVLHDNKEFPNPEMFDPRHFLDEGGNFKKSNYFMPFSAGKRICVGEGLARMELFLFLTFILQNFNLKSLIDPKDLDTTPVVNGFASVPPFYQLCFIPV
CYP2C19 inhib: blockers of cytochrome P450 2C19 activity – biochemical, luminescence, ADME assay, primary screen; AID 778, 2007; CYP2C19 Supersomes, luciferin-H EGE luminescence, 30 min; actives 21% (n = 96,000); P33261; inhibition, % at 5 µM;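 active means CYP2C19 inhibition above a set limit at 5 µM in the primary screen, cut at about 50% in these data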;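 further: plate controls were negative control wells for no effect and 2.5 mM tranylcypromine positive control for full effect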
An asterisk follows results filed as active; / = no result given. Unless noted, no stated cut-off is given here; in the data, active means inhibition above about 30%; inactive means the rest.

SMILES	CYP2C9 activ	CYP2C9 inh	PostGolgi ctrl	PostGolgi yeast	CYP2C19 activ	CYP2C19 inhib
CCOC(=O)c1c(SC)nc(SC)c2c1CCC2	1.1	-13.1	7.4	3.4	0.7	30.1
O=C(NCCCN1CCOCC1)c1ccc(Cl)c(S(=O)(=O)N2CCCCCC2)c1	0.8	21.9	-11.1	-1.6	0.9	7.4
c1coc(CNc2c3c(nc4ncnn24)CCC3)c1	0.1	88.0*	-0.7	-11.9	1.1	-6.8
COc1ccc(-c2ccc(-c3noc(-c4ccccc4)n3)c(OC)n2)cc1	0.9	8.7	2.2	3.0	1	1.8
CCn1cnc2sc(C)c(C)c2c1=O	0.9	12.2	31.7*	11.8	0.9	12.2
CCCS(=O)(=O)C(=C(Nc1ccccc1)Nc1ccccc1)S(=O)(=O)CCC	1.3	-29.3	4.8	6.2	1.2	-21.6
Cc1ccc(/C=N/n2cnc3sc(-c4ccccc4)cc3c2=O)o1	1	3.4	1.8	64.8*	1	1.6
Cn1c(CN2CCOCC2)nnc1SCC(=O)NCCc1ccccc1	1.4	-36.4	3.8	2.2	1.1	-7.7
CCCCC(=O)c1ccc(O)cc1	2.2*	-119.3	-5.4	-10.4	0.8	23.9
CC(C)(C)NC(=S)NCc1cccnc1	1	1.1	-3.1	-1.9	0.9	8.8
COCCNC(=O)c1ccccc1NS(=O)(=O)c1ccc(Br)s1	0.1	90.9*	-0.9	4.7	0.3	72.4*
O=C(Nc1cccc(Cl)c1)C1=Cc2cc(Cl)ccc2OC1	1.1	-5.3	-13.0	7.8	1	-0.7
Cc1cccc(-n2nc3c(c2NC(=O)CCC2CCCCC2)CS(=O)C3)c1C (stereo not given)	/	/	0.2	7.6	/	/
CCN(CC)S(=O)(=O)c1cc(C(=O)O)c(Cl)cc1Cl	0.9	11.6	4.6	-1.9	1	3.9
N#Cc1c(N)nc(SCC(=O)NCCc2ccccc2)c(C#N)c1-c1cccs1	0.8	20.6	4.4	19.7	1	-4.0
Cc1nn(-c2nc(-c3ccco3)cc(C(F)(F)F)n2)c(C)c1Br	0.5	51.8*	3.7	-3.0	0.8	15.9
COC(=O)[C@H](Cc1ccccc1)NC(=O)NCc1cccs1	0.8	19.8	1.6	2.6	0.4	62.9*
CC(C)(C)NC(=O)COC(=O)c1cc(F)c(F)cc1Cl	1	1.2	3.0	-5.8	0.2	76.9*
COc1cc(C(=O)Nc2ccc(-c3nnc(-c4ccco4)o3)cc2)cc(OC)c1OC	0.9	6.3	5.5	-7.1	0.9	10.3
CC(=O)Cn1c(C(F)(F)F)nc2ccccc21	1.1	-13.6	2.9	4.8	1.1	-13.0
O=C(O)c1ccc2c(c1)C(c1ccccc1)OC2=O (stereo not given)	0.8	18.1	-5.9	-3.1	1.1	-5.9
Cc1c(C)n(C(=O)CN2CCN(c3ccccc3)CC2)c2ccccc12	1.6	-57.1	1.8	-3.5	0.4	56.2*
CC(=O)c1c(C)n([O-])c2cc(C)ccc2[n+]1=O	0.9	13.6	4.7	1.3	1	4.3
O=C(Nc1ccc(SC(F)F)cc1)c1ccc2nccnc2c1	0.8	20.4	31.1*	-2.2	0.9	8.7
N#CC1=C(N)SC(N)=C(C#N)C1c1ccnc2ccccc12	0.3	69.5*	23.9	12.2	0.8	23.7
SMILES	CYP2C9 activ	CYP2C9 inh	PostGolgi ctrl	PostGolgi yeast	CYP2C19 activ	CYP2C19 inhib
CCOCCCNC(=O)C(c1ccccc1)N(Cc1ccc2c(c1)OCO2)C(=O)CNC(C)=O (stereo not given)	0.9	8.5	4.5	0.1	0.8	18.9
COc1ccc(OC)c(NC(=O)CSC2=C(C#N)C(c3ccco3)C3=C(CCCC3=O)N2)c1 (stereo not given)	0.1	86.2*	9.0	0.8	0.2	83.9*
O=C(c1ccco1)N(CC1CCCO1)c1nc(-c2ccccc2)cs1 (stereo not given)	0.2	84.8*	20.8	-0.2	0.1	87.2*
Cc1cc(C(=O)CSc2nc3ccccc3c(=O)n2C)c(C)n1Cc1ccc2c(c1)OCO2	0.2	84.7*	16.1	6.7	0.2	76.2*
COc1ccc(CN2C(=O)CS(=O)CC2=O)cc1OC	1	-3.7	0.7	19.0	0.9	7.5
CCCOc1ccc(S(=O)(=O)n2cc(Br)c(=O)[nH]c2=O)cc1	0	97.9*	42.0*	6.4	0.7	26.6
COc1ccc(Br)cc1S(=O)(=O)N(CC(=O)N1CCOCC1)c1ccccc1	0.3	67.8*	-1.2	-10.4	0.4	56.1*
COc1ccccc1N(CC(=O)Nc1ccc2c(c1)OCCO2)S(C)(=O)=O	0.7	30.7	2.4	-3.5	1	-2.2
C=CCn1c(SCC(=O)N2CCCC2)nc2scc(-c3cccs3)c2c1=O	1.1	-6.1	-0.6	-1.9	0.9	10.3
COc1ccc(N(CC(=O)NCC2CCCO2)S(=O)(=O)c2c(C)noc2C)cc1 (stereo not given)	0.9	11.3	-8.7	-5.2	0.7	31.2
CN(C)c1ccc(C=Nc2cnn(C)c2C(N)=O)cc1	1.1	-7.6	-2.7	20.6	1	2.3
Cc1ccc(C(c2sc3ncnn3c2O)N2CC(C)CC(C)C2)cc1 (stereo not given)	0.7	27.0	2.2	0.2	0.2	76.1*
Cc1ccc(-c2noc(CCC(=O)Nc3cccc(C#N)c3)n2)cc1	0.6	44.7	18.1	-9.7	0.8	24.1
COc1ccc(S(=O)(=O)Nc2cc(C)cc(C)n2)c2ccccc12	0.7	28.0	5.9	-4.6	0.8	23.0
CNC(=O)CN(c1cc(C)ccc1C)S(C)(=O)=O	0.9	10.0	10.1	-5.9	0.8	20.9
Cc1occc1C(=O)NCc1ccc2c(c1)OCO2	0.7	25.9	2.2	6.1	0.1	87.5*
O=C(O)c1sc2cc(C(F)(F)F)cnc2c1-c1ccccc1	1.1	-9.9	-12.1	-7.2	1	-3.2
C=CCc1cc(C)ccc1OCCn1ccnc1	0.1	94.7*	3.8	-5.0	0	96.4*
Cn1c(=O)c(=O)n(C)c2cc(S(=O)(=O)Nc3ccc(OC(F)(F)F)cc3)ccc21	0.1	91.4*	18.3	12.6	0.2	82.3*
COc1ccc(-n2c(C)c3c(OC)cccc(=O)c3c2C)cc1	0.4	58.2*	34.4*	-3.5	0.2	81.3*
Nc1nnc(SCC(=O)N2CCN(Cc3ccccc3)CC2)s1	0.5	52.9*	-3.8	-1.3	0.3	68.4*
Cc1c(C(=O)NCCN2CCOCC2)oc2ccc(S(=O)(=O)N3CCCCCC3)cc12	0.7	26.6	15.7	0.9	0.9	10.3
COC(=O)CP(=O)(c1ccccc1)c1ccccc1	1.2	-20.9	13.3	0.2	1.2	-24.7
CC(C)(C)N1CC2([N+](=O)[O-])CN(C(C)(C)C)CC([N+](=O)[O-])(C1)C2	0.9	6.3	-1.7	0.0	0.9	13.3
CC(=O)OCC(OC(C)=O)C(OC(C)=O)C(OC(C)=O)C(=O)Nc1ccccc1C (stereo not given)	1	3.6	-8.4	3.9	1	-2.1
